Compound activity deposited in PubChem by National Center for Advancing Translational Sciences (NCATS).
Rows were chosen to be rich in hits. Some 9.4% of all compounds tested hit in one or more screens of this group.
Pf growth 48h: P. falciparum growth inhibition at 48 hours (one generation). P. falciparum luciferase growth in erythrocytes, 48 h. Potency, µM (doses to about 28.7 µM), for inactives: at the highest dose activity change, negative = inhibition, hits mostly inhibitors. actives 5.9% (n = 310,000). AID 504832; also: % is scaled to controls: 0 for no effect and ±100 for the full control effect
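Compounds are pin-transferred into medium, infected erythrocytes (2% hematocrit, 0.1% parasitemia final) are added, and plates sit one parasite generation at 37 C in 5% CO2. Detection reagent is then added and luminescence measured.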
SARS PLpro yeast: blocks SARS-CoV papain-like protease in a yeast assay; Potency, µM (titrated, usually from 32.9 µM), inactives show at the highest dose activity, positive = growth rescue, most hits filed as activators; actives 0.19% (n = 330,000); AID 485353; S. cerevisiae expressing SARS-CoV PLpro, growth rescue; calls by dose curve; also: 0% is about no effect; nearly all actives have a fitted effect of over 55% in size
Pf growth 96h: P. falciparum growth inhibition at 96 hours. P. falciparum luciferase reporter growth, 96 h. Potency, µM (top dose mostly 28.7 µM), for the others: at the top dose activity change, negative = inhibition, most hits filed as inhibitors. actives 6.9% (n = 320,000). AID 504834; also: % is scaled to controls: 0 for no effect and ±100 for the full control effect
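Two-generation exposure (96 h) targets delayed-death phenotype. Reporter parasites carrying integrated firefly luciferase, in red cells at 2% hematocrit and 0.05% parasitemia final, kept at 37 C, 5% CO2; luminescence loss indicates inhibition.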
AMA1 RON2 block: disrupts binding of P. falciparum AMA1 to RON2; AlphaScreen AMA1-biotinylated RON2 peptide binding; Potency, µM (top dose mostly 58.2 µM), without a hit: at the top dose activity change, negative = inhibition, usual class: inhibitors; actives 0.2% (n = 360,000); AID 720542;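 also: 0% = vehicle wells and -100% = peptide control; nearly all actives have a fitted effect of over 45% in size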
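AMA1 (3D7) with his tag at 25 nM final met compounds first, then biotinylated RON2 peptide at 25 nM; detection used donor plus acceptor beads, 10 µg/mL apiece, read by AlphaScreen after 30 min at room temperature.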
An asterisk follows results filed as active; ? = inconclusive; · = no result shown; [ ] = dose if it differs, or a comment. Unless noted, calls follow the shape of the dose curve; as a rule, active = well fitted curve in the direction sought with a large enough effect; inconclusive = small, poorly fitted or top-dose-only effect, or another doubt; inactive = no such curve, though single readings can be large; an effect the other way counts as inactive or inconclusive. Potency is read from the fitted curve at half-maximal effect.

SMILES	Pf growth 48h	SARS PLpro yeast	Pf growth 96h	AMA1 RON2 block
COc1cc(C2=NOC(C(=O)NC3CCCCC3)C2)cc(OC)c1OC (stereo not drawn)	-28%	5%	246%	4%
CCc1ccc(NC(=O)Cn2c(=O)n(CCC(=O)NC3CCN(Cc4ccccc4)CC3)c(=O)c3ccccc32)cc1	-12%	-1%	-12%	7%
O=C1Nc2ccccc2C(=O)N2c3ccccc3NC(=O)C12 (stereo not drawn)	·	·	·	11%
CCN(CC)CCn1nc2c3c(cccc3c1=O)-c1ccccc1-2	4.1µM*	-2%	19%	-3%
CC1=NN(c2ccc(C(F)(F)F)cn2)C(=O)C1	-18%	-117%	-21%	39%
COc1ccc(/C=N\NC(=O)c2ccccc2OC)cc1COc1ccccc1C	13µM*	1%	-7%	36%
Cc1ccc(C(=O)Nc2cccc(C(F)(F)F)c2)cc1Nc1cnccn1	?	-5%	?	-3%
CC[C@H](NC(C)C)[C@H](O)c1ccc(O)c2[nH]c(=O)ccc12	-27%	·	0.24µM*	·
Cc1cccc(C2c3[nH]c4ccccc4c3CCN2C(=O)c2cc(CC(C)C)nc(C)n2)n1 (stereo not drawn)	12µM*	-1%	?	-5%
CC1CCN(Cc2c(C(=O)N/N=C/c3ccc(C(C)(C)C)cc3)nnn2-c2nonc2N)CC1	?	3%	?	3%
COc1cc(NC(=O)c2ccccc2[N+](=O)[O-])c(C(=O)O)cc1OC	4%	2%	?	-2%
Cc1onc(-c2cccc(Cl)c2Cl)c1C(=O)O/N=C(\N)c1ccc([N+](=O)[O-])o1	?	-7%	10µM*	-23%
COCCCN1C(=O)C(=O)/C(=C(/O)c2ccccc2)C1c1ccc2c(c1)OCO2 (stereo not drawn)	59%	-5%	-30%	1%
CSCCC(NC(=O)c1ccccc1Cl)C(=O)Nc1cccc(S(=O)(=O)N2CCCC2)c1 (stereo not drawn)	12µM*	2%	?	2%
COc1ccc(C2c3[nH]c4ccccc4c3CCN2CCCn2cccn2)c(C)c1C (stereo not drawn)	?	-1%	12µM*	?
Fc1ccccc1-c1ccc(/C=N/Nc2nc3ccccc3[nH]2)o1	?	-34%	0.93µM*	57%
C=CCOC(=O)C1=C(C)NC(=S)NC1/C=C/c1ccccc1 (stereo not drawn)	?	4%	?	-21%
CCC(c1nnnn1Cc1ccco1)N(Cc1cc2cc(C)cc(C)c2[nH]c1=O)CC1CCCO1 (stereo not drawn)	?	3%	25%	8%
CCN(CC)C(=O)c1ccc(NC(=O)COc2ccc(-c3nn(C)c(=O)c4ccccc34)cc2)cc1	13µM*	-2%	?	-10%
O=C(Nc1cccc(Cl)c1)N(CCCN1CCOCC1)Cc1ccccc1F	-26%	-20%	2.1µM*	-5%
CNC(=O)c1ccc(NC(=O)C2CCN(c3ncnc4sc(C)c(C)c34)CC2)cc1	?	0%	?	15%
CCOCc1cnc(C)nc1NCC(=O)c1c(C)[nH]c2cc(C)ccc12	0.83µM*	-2%	0.29µM*	1%
COc1cc2c(cc1OC)CN(C(=O)CCN1C(=O)C3CCCCC3C1=O)CC2 (stereo not drawn)	-5%	3%	0%	0%
Cc1ccc(NC(=O)C2CCCN2C(=O)Oc2ccccc2)cc1C (stereo not drawn)	·	9%	7%	-4%
OC(COc1ccc(OCC(O)CN2CCN(Cc3ccccc3)CC2)cc1)CN1CCN(Cc2ccccc2)CC1 (stereo not drawn)	·	·	·	9%
SMILES	Pf growth 48h	SARS PLpro yeast	Pf growth 96h	AMA1 RON2 block
Cc1ccc(C)c(NS(=O)(=O)c2cc3c4c(c2)CC(=O)N4CCC3)c1	10µM*	5%	3%	-5%
Clc1cccc(SC2CCNCC2)n1	-1%	·	4.3µM*	·
O=C(NCc1cccc(Cl)c1)c1cnccn1	9%	1%	·	18%
Cc1cc(N2CCC(C(N)=O)CC2)nc(-c2ccccc2)n1	·	0%	0.74µM*	5%
COc1ccc(-c2nc(N)ncc2-c2ccc(OC)c(OC)c2)c(O)c1	-7%	-2%	-3%	-12%
CC(=O)NCc1ccc(-c2csc(NC(=O)CCc3nc4ccccc4c(=O)[nH]3)n2)s1	·	-1%	·	0%
Cc1ccc(-n2c(C)cc(/C=N/NC(=O)CN(c3ccc(C)cc3C)S(C)(=O)=O)c2C)cc1	12µM*	4%	?	-7%
CCOC(=O)/C=C1/N(C)c2ccccc2C1(C)C	76%	-5%	38%	8%
Cc1cc(C)n(C(=O)Cn2nc(C(F)F)cc2C)n1	5%	23%	1%	3%
